pKd: −log10 of the molar value.
Legend:
DRAK2 = system: T1, DRAK2
T1 construct: gene STK17B

DRAK1 = system: T2, DRAK1
T2 construct: gene STK17A
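Note: kd values determined as follow-up on hits from a single-replicate KINOMEscan panel screen.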

Row | SMILES | pKd (DRAK2) | pKd (DRAK1)
1 | CSc1ccc(-c2cc3ncnc(SCC(=O)O)c3s2)cc1 | 8.42 | 
2 | O=C(O)COc1ncnc2cc(-c3ccc4[nH]ncc4c3)sc12 | 7.52 | 6.60

Reference: article PMC5540273 (PLoS ONE, 2017)
